# Laboratory results reported in PubChem BioAssay.
# The other results are listed elsewhere or left out. Unmarked numbers belong to inactive results. Calls of active or inactive are those of the source.
# Legend:
# [1] = molecular target: Inward rectifier potassium channel 2 (Mus musculus) (UniProt P35561); assay: inhibition of Kir2.1 inward rectifier potassium flux – cell-based, FluxOR thallium flux, duplicate, confirmation (AID 2032;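 active means Primary-screen hit whose thallium flux fell at least 3 control SD below untreated wells in both duplicates, with normal baseline fluorescence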); settings: Kir2.1-expressing cells, FluxOR thallium flux fluorescence, at 10 µM; stronger effect = lower value
# Sequence of Inward rectifier potassium channel 2 (Mus musculus) (P35561 whole entry, looked up): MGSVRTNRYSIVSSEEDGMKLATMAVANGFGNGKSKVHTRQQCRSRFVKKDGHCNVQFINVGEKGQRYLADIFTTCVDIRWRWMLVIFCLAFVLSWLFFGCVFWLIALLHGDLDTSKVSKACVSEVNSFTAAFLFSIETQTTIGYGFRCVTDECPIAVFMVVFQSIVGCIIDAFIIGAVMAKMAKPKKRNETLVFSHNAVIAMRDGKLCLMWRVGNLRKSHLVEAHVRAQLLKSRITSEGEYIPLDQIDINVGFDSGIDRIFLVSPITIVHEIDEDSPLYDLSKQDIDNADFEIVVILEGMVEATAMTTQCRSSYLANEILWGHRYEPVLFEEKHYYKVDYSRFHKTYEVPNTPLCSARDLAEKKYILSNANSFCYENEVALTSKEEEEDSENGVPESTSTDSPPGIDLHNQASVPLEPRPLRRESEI
# [2] = parental HEK293 cell activity, no Kir2.1 – FluxOR thallium flux, duplicate, single concentration, counter-screen for Kir2.1 inhibitor project, confirmation (AID 2105;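 active means dye signal at least 3 control SD above or below untreated wells in both duplicates, raw fluorescence within 3, either direction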;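 on FluxOR signal as % of negative control (100 = no effect): percent is based on the flux ratio of peak minus minimum fluorescence over baseline F0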); settings: parental HEK293 cells, FluxOR thallium flux fluorescence, at 10 µM; 0% = unstimulated blank wells
# [3] = parental CHO-K1 cell activation, no KCNQ2 – FluxOR thallium flux, duplicate, counter-screen for KCNQ2 potentiator project, confirmation (AID 2282;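 active means signal rise of at least 3 SD above the untreated control mean, in both duplicate wells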;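 further: counter screen of KCNQ2 potentiator hits so any rise reflects channel-independent effects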); settings: parental CHO-K1 cells, FluxOR thallium flux fluorescence; at 10 µM; stronger effect = higher value; zero = vehicle mean+3SD, 100% = vehicle-minus-blank window
# [4] = molecular target: Potassium voltage-gated channel subfamily KQT member 1 (Homo sapiens) (UniProt P51787); assay: KCNQ1 activation in stable CHO cells – cell-based, FluxOR thallium flux, selectivity assay for KCNQ2 potentiator project, confirmation (AID 2283;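 active means fluorescence ratio rise of at least 3 SD of vehicle wells above their mean, in both replicate wells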;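 further: 0% = vehicle mean plus 3 SD and 100% = vehicle minus unstimulated blank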); settings: FluxOR thallium flux fluorescence, at 10 µM, stronger effect = higher value, beyond 3SD, as % of vehicle-control signal
# Sequence of Potassium voltage-gated channel subfamily KQT member 1 (Homo sapiens) (P51787 whole entry, looked up): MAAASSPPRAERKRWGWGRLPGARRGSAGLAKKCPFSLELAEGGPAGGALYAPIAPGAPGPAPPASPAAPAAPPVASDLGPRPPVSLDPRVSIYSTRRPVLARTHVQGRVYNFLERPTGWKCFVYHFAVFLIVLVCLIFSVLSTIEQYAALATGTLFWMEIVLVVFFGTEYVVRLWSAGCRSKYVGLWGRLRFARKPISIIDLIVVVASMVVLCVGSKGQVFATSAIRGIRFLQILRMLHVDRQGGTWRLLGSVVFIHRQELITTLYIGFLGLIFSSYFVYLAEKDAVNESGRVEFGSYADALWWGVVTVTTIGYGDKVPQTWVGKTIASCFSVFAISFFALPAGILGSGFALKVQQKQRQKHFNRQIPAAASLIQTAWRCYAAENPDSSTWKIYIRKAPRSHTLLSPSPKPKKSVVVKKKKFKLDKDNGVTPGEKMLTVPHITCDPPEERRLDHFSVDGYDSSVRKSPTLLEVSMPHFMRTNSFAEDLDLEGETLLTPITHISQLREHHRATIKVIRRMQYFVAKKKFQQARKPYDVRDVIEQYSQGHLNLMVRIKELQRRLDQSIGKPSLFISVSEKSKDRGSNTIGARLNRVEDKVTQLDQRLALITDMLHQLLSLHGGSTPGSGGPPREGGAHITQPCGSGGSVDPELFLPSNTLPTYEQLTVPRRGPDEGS
# [5] = molecular target: Potassium voltage-gated channel subfamily KQT member 2 (Rattus norvegicus) (UniProt O88943); assay: KCNQ2 potassium channel activity enhancers – cell-based, CHO, FluxOR thallium flux, duplicate, confirmation (AID 2287;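 active means fluorescence ratio rising 3 SD or more over the vehicle control mean in both replicates, plus primary screen hit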;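 further: peak minus minimum thallium fluorescence divided by baseline after K/Tl stimulus; 0% = vehicle mean plus 3 SD and 100% = vehicle minus unstimulated blank difference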); settings: CHO-KCNQ2 cells, FluxOR thallium flux fluorescence; at 10 µM; stronger effect = higher value
# [6] = molecular target: Inward rectifier potassium channel 2 (Mus musculus) (UniProt P35561); assay: PubChem AID 2345; settings: HEK293 Kir2.1, FluxOR thallium flux fluorescence; at 10 µM; stronger effect = higher value;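 further: 0% = vehicle mean plus 3 SD and 100% = vehicle minus no-stimulus blank window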
# [7] = molecular target: Potassium voltage-gated channel subfamily KQT member 2 (Rattus norvegicus) (UniProt O88943); assay: W236L mutant KCNQ2 current enhancers – cell-based, rat KCNQ2 W236L, CHO, automated patch clamp, mechanism study for KCNQ2 potentiator project (AID 2558;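 active means current increase at least 3 SD of the untreated controls above them in both duplicate recordings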); settings: at 25 µM
# [8] = molecular target: Voltage-gated inwardly rectifying potassium channel KCNH2 (Homo sapiens) (UniProt Q12809); assay: hERG block by Kir2.1 inhibitor candidates – cell-based, thallium flux, counter-screen for Kir2.1 inhibitor project (AID 2236); settings: hERG-expressing cells, at 10 µM; stronger effect = higher value;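 further: host cells are CHO cells stably expressing hERG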
# Sequence of Voltage-gated inwardly rectifying potassium channel KCNH2 (Homo sapiens) (Q12809 whole entry, looked up): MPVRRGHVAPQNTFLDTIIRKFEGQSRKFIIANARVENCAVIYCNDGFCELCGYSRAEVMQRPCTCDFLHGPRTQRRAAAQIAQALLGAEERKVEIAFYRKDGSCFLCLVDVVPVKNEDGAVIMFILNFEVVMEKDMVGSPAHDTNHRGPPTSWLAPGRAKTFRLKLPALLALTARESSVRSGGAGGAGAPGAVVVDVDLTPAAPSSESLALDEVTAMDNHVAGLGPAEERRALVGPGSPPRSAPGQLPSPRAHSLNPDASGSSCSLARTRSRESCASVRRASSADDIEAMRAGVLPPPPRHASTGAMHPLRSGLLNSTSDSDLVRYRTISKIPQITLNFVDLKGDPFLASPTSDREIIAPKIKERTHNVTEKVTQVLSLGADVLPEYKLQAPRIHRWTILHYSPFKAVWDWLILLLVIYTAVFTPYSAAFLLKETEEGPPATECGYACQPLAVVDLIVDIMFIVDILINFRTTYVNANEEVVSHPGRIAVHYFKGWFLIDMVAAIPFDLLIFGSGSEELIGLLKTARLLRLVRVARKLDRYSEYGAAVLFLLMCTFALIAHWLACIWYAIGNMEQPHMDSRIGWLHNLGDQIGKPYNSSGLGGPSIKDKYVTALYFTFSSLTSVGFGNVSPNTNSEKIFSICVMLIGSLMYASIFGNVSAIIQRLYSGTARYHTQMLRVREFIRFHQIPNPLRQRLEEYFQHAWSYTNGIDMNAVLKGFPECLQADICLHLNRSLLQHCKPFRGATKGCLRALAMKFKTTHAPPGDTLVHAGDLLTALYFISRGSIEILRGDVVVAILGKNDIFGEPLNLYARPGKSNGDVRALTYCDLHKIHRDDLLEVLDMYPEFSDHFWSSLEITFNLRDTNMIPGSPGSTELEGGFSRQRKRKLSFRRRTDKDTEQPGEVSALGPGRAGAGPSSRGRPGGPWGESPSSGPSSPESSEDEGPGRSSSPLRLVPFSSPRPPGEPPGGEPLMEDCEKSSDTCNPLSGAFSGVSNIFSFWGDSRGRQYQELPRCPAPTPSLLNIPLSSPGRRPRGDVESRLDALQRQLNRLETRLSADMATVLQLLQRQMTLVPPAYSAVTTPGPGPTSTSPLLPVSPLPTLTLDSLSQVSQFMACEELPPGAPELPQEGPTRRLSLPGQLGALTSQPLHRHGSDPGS
# [9] = molecular target: Potassium channel subfamily K member 9 (Homo sapiens) (UniProt Q9NPC2); assay: human KCNK9 potassium channel blockers – cell-based, selectivity assay for Kir2.1 inhibitor project (AID 2329); settings: KCNK9-expressing cells, ion flux inhibition, at 10 µM; stronger effect = higher value
# [10] = molecular target: Inward rectifier potassium channel 2 (Mus musculus) (UniProt P35561); assay: Kir2.1 potassium current inhibition – cell-based, secondary, automated electrophysiology, Kir2.1 inhibitor project (AID 463252); settings: Kir2.1 cells, automated patch-clamp current inhibition, at 25 µM; stronger effect = higher value
# [11] = nonspecific voltage dye response without TRPC6 – cell-based, parental HEK293, counter-screen for TRPC6 modulator project, confirmation (AID 488924;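 active means membrane potential signal moves up or down beyond 5 SD from buffer-only wells, on both duplicate plates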); settings: parental HEK293, membrane potential dye fluorescence; at 10 µM
# [12] = membrane potential response modulators in host HEK293 cells – cell-based, second counter-screen, parental HEK293, membrane potential dye, counter-screen for TRPC6 modulator project, confirmation (AID 488926;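 active means membrane potential signal drops by more than 5 SD from the mean control signal, in both duplicate plates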); settings: parental HEK293, membrane potential dye fluorescence; at 10 µM; after compound, maximal acetylcholine stimulation
# [13] = system: Transient receptor potential cation channel subfamily C member 4 (mouse); assay: off-target membrane potential effects via mouse TRPC4 – cell-based, HEK293 TRPC4/mu-opioid, membrane potential dye, selectivity assay for TRPC6 modulator project, confirmation (AID 488927;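 active means membrane potential signal moved up or down beyond 5 SD of buffer control wells, in both duplicate plates, actives on both sides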;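 further: plate controls were assay buffer wells for no effect and DAMGO maximal-effect wells for full effect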); settings: membrane potential fluorescence, at 10 µM
# [14] = system: TRPC4 (transient receptor potential cation channel C4), mouse; assay: DAMGO-evoked mouse TRPC4 response blockade – cell-based, second screen, HEK293 TRPC4/mu-opioid, membrane potential dye, selectivity assay for TRPC6 modulator project, confirmation (AID 488928;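 active means drop in membrane potential signal beyond 5 SD of the control wells in both duplicate plates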;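 further: TRPC4 counter screen for TRPC6 hits run under conditions tuned for TRPC6 not TRPC4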); settings: membrane potential dye fluorescence, at 10 µM, stimulated with maximal-effect DAMGO; stronger effect = higher value
# [15] = molecular target: Short transient receptor potential channel 6 (Mus musculus) (UniProt Q61143); assay: blockers of TRPC6 cation channel activity – HEK293 cells, membrane potential dye, duplicate, confirmation (AID 488960;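 active means fluorescence ratio falls more than 5 SD below the full-stimulation control mean, in both duplicate runs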;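 further: integrated fluorescence ratio of peak minus minimum over baseline after agonist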); settings: ACh-evoked depolarization, at 10 µM; stronger effect = higher value
# Sequence of Short transient receptor potential channel 6 (Mus musculus) (Q61143 whole entry, looked up): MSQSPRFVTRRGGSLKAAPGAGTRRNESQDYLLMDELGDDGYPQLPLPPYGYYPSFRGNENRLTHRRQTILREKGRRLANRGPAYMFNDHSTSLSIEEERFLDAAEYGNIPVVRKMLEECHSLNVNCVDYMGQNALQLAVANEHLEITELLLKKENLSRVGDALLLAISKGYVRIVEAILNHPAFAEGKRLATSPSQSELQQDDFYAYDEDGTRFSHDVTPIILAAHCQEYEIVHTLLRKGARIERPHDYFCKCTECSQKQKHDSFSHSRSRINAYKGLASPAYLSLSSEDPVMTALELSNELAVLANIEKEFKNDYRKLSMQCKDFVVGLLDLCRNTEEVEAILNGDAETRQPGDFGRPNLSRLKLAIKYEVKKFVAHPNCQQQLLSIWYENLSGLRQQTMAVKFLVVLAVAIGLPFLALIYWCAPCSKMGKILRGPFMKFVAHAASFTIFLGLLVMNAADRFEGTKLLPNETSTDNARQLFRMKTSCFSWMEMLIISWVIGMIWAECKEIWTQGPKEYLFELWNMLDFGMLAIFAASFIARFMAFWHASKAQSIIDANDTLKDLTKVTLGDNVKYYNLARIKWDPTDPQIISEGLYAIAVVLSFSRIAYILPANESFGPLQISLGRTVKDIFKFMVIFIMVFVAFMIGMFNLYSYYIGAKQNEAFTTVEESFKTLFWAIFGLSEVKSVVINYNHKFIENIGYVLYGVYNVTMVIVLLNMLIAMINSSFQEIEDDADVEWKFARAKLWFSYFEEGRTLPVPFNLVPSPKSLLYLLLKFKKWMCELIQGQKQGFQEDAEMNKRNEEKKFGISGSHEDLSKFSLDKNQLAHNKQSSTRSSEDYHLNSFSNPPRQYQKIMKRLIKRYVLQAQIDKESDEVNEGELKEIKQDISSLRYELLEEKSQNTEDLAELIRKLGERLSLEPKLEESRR
structure (smiles),measurement,setting,value
COc1ccc(C(=O)Nc2ncc3c(n2)-c2ccccc2CC3)cc1,outcome,[1],inactive
same,outcome,[2],inactive
same,activity increase over 3SD of controls,[3],-7.8%
same,activation over 3SD threshold,[4],8.3% (active)
same,"potentiation, less the hit threshold",[5],-1%
same,activity over 3SD threshold,[6],-29.6%
same,outcome,[7],inactive
S=C(Nc1ccc(Br)cc1)NC1CCN(Cc2ccccc2)CC1,"Tl flux remaining, % of negative control (stronger effect = lower value)",[1],48% (active)
same,outcome,[2],inactive
same,inhibition,[8],49% (active)
same,outcome,[9],inactive
same,inhibition,[10],4.2% (active)
CCCCCCCCCCOC(=O)Cn1c(COc2cccc(OC)c2)[n+](C)c2ccccc21,outcome,[1],inactive
same,outcome,[2],inactive
CC1(C)NC(=O)N(CCCCSc2ccc(Cl)cc2)C1=O,"Tl flux remaining, % of negative control (stronger effect = lower value)",[1],46% (active)
same,outcome,[2],inactive
same,outcome,[8],inactive
same,outcome,[9],inactive
same,inhibition,[10],40.8% (active)
CCc1ccccc1NC(=O)[C@@H]1CCC(=O)N1C1OC(=O)c2c1ccc(OC)c2OC (stereo not given in full),outcome,[1],inactive
same,outcome,[2],inactive
same,activity increase over 3SD of controls,[3],82.8% (active)
same,activation over 3SD threshold,[4],55% (active)
same,"potentiation, less the hit threshold",[5],-19.6%
same,activity over 3SD threshold,[6],-22%
O=C(CCCN1CCc2[nH]c3ccc(F)cc3c2C1)c1ccc(F)cc1,"Tl flux remaining, % of negative control (stronger effect = lower value)",[1],46% (active)
same,outcome,[2],inactive
same,inhibition,[8],69% (active)
same,outcome,[9],inactive
same,inhibition,[10],5.5% (active)
CN(c1ccccc1)S(=O)(=O)c1ccc(Cl)c(C(=O)OCC(=O)NCc2ccco2)c1,outcome,[1],inactive
same,outcome,[2],inactive
same,activity increase over 3SD of controls,[3],-5.5%
same,activation over 3SD threshold,[4],-28.3%
same,"potentiation, less the hit threshold",[5],-1.3%
same,activity over 3SD threshold,[6],-38.2%
N#Cc1c(-c2ccccc2)nc(SCc2cccc(C(F)(F)F)c2)[nH]c1=O,outcome,[1],inactive
same,FluxOR signal as % of negative control (100 = no effect),[2],58% (active)
same,activity increase over 3SD of controls,[3],-8.3%
same,activation over 3SD threshold,[4],-15%
same,"potentiation, less the hit threshold",[5],6% (active)
same,activity over 3SD threshold,[6],-39.2%
same,outcome,[7],inactive
Cc1nnc(SCc2ccc(C(=O)c3ccc(Cl)cc3)o2)n1-c1ccccc1,"Tl flux remaining, % of negative control (stronger effect = lower value)",[1],66% (active)
same,outcome,[2],inactive
same,outcome,[8],inactive
same,outcome,[9],inactive
same,inhibition,[10],19% (active)
same,membrane potential signal change,[11],116% (active)
same,outcome,[12],inactive
same,"percent change from control (negative = decrease, positive = increase)",[13],23.5% (active)
same,outcome,[14],inactive
same,inhibition,[15],62% (active)
C/C=C(/C)C(=O)OC1Cc2c(ccc3ccc(=O)oc23)OC1(C)C (stereo not given),"Tl flux remaining, % of negative control (stronger effect = lower value)",[1],63% (active)
same,outcome,[2],inactive
same,outcome,[8],inactive
same,outcome,[9],inactive
same,outcome,[10],inactive
COc1ccc(C(CCNCc2ccccc2F)c2ccc(F)cc2)cc1 (stereo not given),"Tl flux remaining, % of negative control (stronger effect = lower value)",[1],39.5% (active)
same,outcome,[2],inactive
CCC(Cc1ccccc1)NS(=O)(=O)c1ccc2c(c1)NC(=O)CS2 (stereo not given),"Tl flux remaining, % of negative control (stronger effect = lower value)",[1],62% (active)
same,outcome,[2],inactive
COc1ccccc1-c1n[nH]c2c1[C@H](C)CC[C@H]2C(C)C,outcome,[1],inactive
same,outcome,[2],inactive
CC(C)(c1ccccc1)c1ccc(OCCN)cc1,"Tl flux remaining, % of negative control (stronger effect = lower value)",[1],30.5% (active)
same,outcome,[2],inactive
same,outcome,[8],inactive
same,outcome,[9],inactive
same,inhibition,[10],36.1% (active)
CCCn1c(C2CCCN2c2nc(-c3ccc(C)cc3)cs2)nc2cc(Cl)c(N3CCCCC3)cc21 (stereo not given),outcome,[1],inactive
same,outcome,[2],inactive
same,activity increase over 3SD of controls,[3],12.5% (active)
same,activation over 3SD threshold,[4],-30.1%
same,"potentiation, less the hit threshold",[5],-9.8%
same,activity over 3SD threshold,[6],-27.9%
